This note sets out measurements from PubChem BioAssay AID977606 (Broad Institute, 2014).

Molecules are shown by their SMILES. About 430 (29%) of roughly 1,500 compounds were called active. The list is a sample of the results. Results with a measured potency or affinity are listed apart. A number with no mark means an inactive call. How the calls were made is not given here.

A short description of the assay: insulin secretion activators without glucose, dose response, counter-screen for glucose-dependent insulin secretion activators, cell-based, INS-1E, Gaussia luciferase, luminescence, cherry-pick (AID 977606).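 Further: 0% = median of neutral control wells.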 The conditions noted are these: INS-1E Gaussia luciferase insulin secretion, no glucose, 100% = twice neutral-control luminescence; series mostly up to 35 µM; activation: at the top concentration. For orientation: Counterscreens check selectivity or assay interference.
As to `COCCNc1nc(N2CCCCC2)c2cnn(C)c2n1`, the “activation” value is 7.01%.
On to `COc1cc2c(cc1OC)C(Cc1ccc(O)cc1)NCC2` (centres undefined), for which the “activation” value is -1.37%.
With `COc1cc2c(cc1OC)C(Cc1ccc(O)cc1)N(C)CC2` (centres undefined) the figure was -9.53%; with `c1ccc(-c2nc(NCC3CC3)nc3ccsc23)cc1`, 7.35%.
In the case of `CN1CCCCC(NC(=O)c2ccccc2)C1=O` (centres undefined), the “activation” value is 9.94%.
For the compound `Cc1nccn1-c1ncnc2sc3c(c12)CCCC3`, the “activation” value is -5.65%.
Regarding `COc1ccccc1CSc1nc2c(c(=O)n(C)c(=O)n2C)n1C`, the “activation” value was -8.58%.
The same measure for `COC(=O)c1ccc(CNC(=O)CCc2c[nH]c3ccccc23)cc1`: -10.2%; for `Cc1nnc2c(NCCC(C)C)nc3ccccc3n12`: -2.67%.
Consider `CCOC(=O)c1nc(NCc2cccnc2)c2ccccc2n1`, for which the “activation” value is -0.868%.
In the case of `Cn1c(=O)n(Cc2ccccc2Br)c2ccccc21`, the “activation” value is 27.3%.
As for `CC(C)CCN1CC(O)=C(c2nc(-c3ccc(Cl)cc3)cs2)C1=N`, the “activation” value is 4.45%.
The same measure for `C=CCNc1cc(C)oc(=O)c1C(=O)CCC`: -6.6%.
Turning to `COc1ccccc1CNS(=O)(=O)c1cc(-c2cc(C)no2)ccc1C(C)C`, the “activation” value is -7.45%.
With `COc1ccccc1Cn1c(=O)oc2ccccc21` the figure was 1.4%.
Take `COc1ccc(CNC(=O)C2Cc3c(-c4cccc(F)c4)ccnc3O2)cc1OC` (centres undefined): the “activation” value was -55.6%.
Turning to `COc1ccc(CN2CCOC2=O)cc1OC`, the “activation” value is -14.9%.
On to `COC(=O)[C@]1(Cc2ccccc2)N[C@H](CN(C)C(=O)Nc2ccc(C)cc2)[C@@H]2C(=O)N(C)C(=O)[C@@H]21`, for which the “activation” value is -4.45%.
In the case of `CCNc1nc(NC(C)C)nc(N(C)C#N)n1`, the “activation” value was -1.68%.
Consider `CC1CN(S(=O)(=O)c2cc(C(=O)NC(C)c3cccnc3)ccc2Cl)CC(C)O1` (centres undefined), for which the “activation” value is -5.54%.
With `COc1cc2c(cc1OC)[C@H](C)N(C(=O)NCc1ccccc1)CC2` the figure was -7.31%; with `CC(=O)Nc1nc(C)nc(-c2ccccc2OC(C)=O)n1`, 25.7%; with `Cc1ccc(C(CC(=O)O)NC(=O)c2ccc(S(=O)(=O)N3CC(C)OC(C)C3)cc2)cc1` (centres undefined), -15.2%.
Turning to `CCOC1=C2[C@H](c3ccc(C)cc3)N(S(=O)(=O)c3ccc(C)cc3)C[C@H]2n2c(=O)n(-c3ccccc3)c(=O)n2C1`, the “activation” value is 0.601%.
Turning to `CC(=O)c1cccc(-c2csc3ncnc(Sc4nnnn4C)c23)c1`, the “activation” value was 1.21%.
`CN1C(=O)NC(c2ccc(O)cc2)C2=C1CN(c1ccccc1)C2=O` (centres undefined): the “activation” value was -1.76%.
On to `O=C(CC(NC(=O)c1ccccc1)c1ccccc1)Nc1cccc2ccccc12` (centres undefined), for which the “activation” value was -12.6%.
As for `Cc1ccc(NC(=O)c2ccccc2-c2ccccc2C(=O)O)cc1C`, the “activation” value is 2.93%.
As to `C=C(C)C1Cc2c(C)nn(-c3cccc4cccnc34)c2C1` (centres undefined), the “activation” value was 6.7%.
For `O=C(COc1ccc(Cl)cc1)NCCS(=O)(=O)N1CCN(c2ccccc2F)CC1`, the “activation” value was -13.2%.
As to `O=C(COc1cccc2c1CCNC2=O)NC1CCCCC1`, the “activation” value was -5.65%.
In the case of `COc1ccc(CN(C)C(=O)CCN=C2NS(=O)(=O)c3ccccc32)c(OC)c1`, the “activation” value is 3.04%.
As to `COc1ccc(Cc2nnc(NC(=O)Cc3cccs3)s2)cc1OC`, the “activation” value is 25.7%.
With `CC(C)CC(=O)Nc1cccc(-c2nc3ncccc3o2)c1` the figure was -8.91%; with `CCOC(=O)c1c(C)[nH]c(C(C)=NNC(=O)c2cccs2)c1C`, -3.52%.
With `CCOC(=O)c1oc2ccccc2c1NC(=O)c1ccco1` the figure was 4%.
As to `CCCCOc1ccc(SCCCN2CCOCC2)cc1`, the “activation” value is 53.8%.
Take `C/C(=N\NC(=O)CO/N=C(\C)c1cccs1)c1ccc(N)cc1`: the “activation” value is -3.9%.
In the case of `Cc1ccnc(NS(=O)(=O)c2ccc(NC(=O)CCc3ccccc3)cc2)n1`, the “activation” value is 4.42%.
As to `FC(F)(F)c1ccc(Cl)c(-n2c(Cc3cccs3)n[nH]c2=S)c1`, the “activation” value was -10.4%.
The same measure for `COc1ccc(CNC(=O)C2Cc3c(-c4ccccc4)ccnc3O2)cc1OC` (centres undefined): 11%; for `O=C(OC1CCOC1=O)c1cc(-c2ccc(Cl)cc2)nc2ccccc12` (centres undefined): 8.02%; for `COc1ccc(C2CNC(=O)C2)cc1OC1CCCC1` (centres undefined): -4.37%.
The same measure for `O=S(=O)(NCc1ccccc1)c1ccc(S(=O)(=O)N2CCCCC2)cc1`: -3.85%; for `CCCn1c(O)c(N=NC(=O)c2cccnc2)c2cc(Br)ccc21`: -27%; for `COc1ccc(C(=O)N=C2CCC(C#N)=C3c4cc(OC)c(OC)cc4CCN23)cc1`: -15%.
`C=CCN=c1sc(C(=O)OC)cc(=O)n1CC=C`: the “activation” value is -3.79%.
`CC(=O)C(C)n1c(CN(C)Cc2ccccc2)nc2c1c(=O)n(C)c(=O)n2C` (centres undefined): the “activation” value is -4.37%.
`COC(=O)C1CCN(c2cc(Cl)nc(N)n2)CC1`: the “activation” value was -11%.
Consider `O=C(Nc1ccc(Br)cc1)c1cc2ccccn2n1`, for which the “activation” value was 7.83%.
As for `O=C(NC(=S)NCC1CCCO1)c1ccc(Cl)cc1Cl` (centres undefined), the “activation” value is 0.701%.
The same measure for `COc1ccc(C(=O)Nc2ccccc2C(=O)NCC2CCCO2)cc1` (centres undefined): 5.62%; for `COC(=O)c1c(C)oc(C)c1S(=O)(=O)Nc1ccc(C(C)C)cc1`: -3.18%; for `COc1ccc(/C=C/c2noc(-c3ccccc3OC(C)=O)n2)cc1`: 4.45%.
In the case of `CCCCc1[nH]c(=O)c(C#N)c2c1CCCC2`, the “activation” value is -9.04%.
With `COC(=O)c1ccc(Oc2ccc(C(F)(F)F)cn2)cc1`, the “activation” value is 4.53%.
`c1cc2c(cc1CN1CCN(C3CCCCCC3)CC1)OCO2`: the “activation” value was 1.19%.
Take `CCOc1ncccc1C(=O)NCc1ccc(C)cc1`: the “activation” value is 4.91%.
Regarding `CCOc1ncccc1C(=O)NNC(=O)c1ccccc1-n1cccc1`, the “activation” value was -4.2%.
As for `O=C(c1cccs1)N(Cc1ccccn1)Cc1ccco1`, the “activation” value is -8.86%.
Take `COc1ccc2nc(CCN(C)C(=O)C3CCC(=O)N(Cc4cccc(F)c4)C3)[nH]c2c1` (centres undefined): the “activation” value was -15.1%.
As to `CC1(C)CCCC(C)(C)N1CC(O)COCCOc1ccc(Br)cc1` (centres undefined), the “activation” value is 0.686%.
Turning to `Cc1ccc2c(c1)CCCN2C(=O)c1ccc2c(c1)OCO2`, the “activation” value is 1.47%.
With `CN(C(=O)c1ccc2c(c1)SC1=NS(=O)(=O)CCN12)C(c1ccccc1)c1ccccc1` the figure was -6.46%.
As for `CCOc1ccc(CCNC(=O)Cn2ccc3ccccc3c2=O)cc1OCC`, the “activation” value was -1.1%.
With `COc1cc(CN(C)c2ccc(S(=O)(=O)N3CCCC3)cn2)ccc1OC(F)F` the figure was 1.77%; with `CC(C)(C)C1=Nn2c(nnc2C2CCCCC2)SC1`, 11.8%; with `COc1ccc(CCNC(=O)CCC(=O)c2cccs2)cc1OC`, -22.3%.
For `COc1ccc(C2CC(=O)C(c3ccc(C)cc3)=CN2Cc2ccccc2)cc1` (centres undefined), the “activation” value is -10.9%.
With `CCN1CCN(c2nnc(-c3ccccc3)c3ccccc23)CC1`, the “activation” value is -5.54%.
For the compound `CCn1cc(C(=O)O)c(=O)c2cc(F)c(N3CCN(C(=S)NC(=O)c4cccc(C)c4)CC3)cc21`, the “activation” value is -18%.
For `CCOC(=O)c1nn(-c2ccccc2)c2nc(Nc3ccccc3)cc(=O)n12`, the “activation” value was -13.5%.
As to `CC1CC1C(=O)Nc1cc(C(F)(F)F)ccc1N1CCOCC1` (centres undefined), the “activation” value is -7.62%.
As for `O=C(N=C1SC2CS(=O)(=O)CC2N1c1ccc(F)c(Cl)c1)C1CC1` (centres undefined), the “activation” value was 13.8%.
Regarding `CCCc1nc(-c2cc3cc(C)ccc3[nH]c2=O)no1`, the “activation” value was 43.8%.
Consider `CC(=O)N1CCN(c2nnc(-c3ccc(C)cc3)c3ccccc23)CC1`, for which the “activation” value was -0.606%.
With `CC1Oc2ccccc2N(Cc2cccc(F)c2)C1=O` (centres undefined), the “activation” value is 11.7%.
On to `O=c1c2sccc2n(Cc2cccc(F)c2)c(=O)n1-c1ccc(F)cc1`, for which the “activation” value was -6.27%.
The same measure for `Cc1ccc(-c2ccc([C@@H]3[C@@H]4CN(Cc5ccccc5F)C[C@H]3N4)cc2)cc1`: 5.14%.
The same measure for `COc1ccc(CN(C)C(=O)COc2cccc(-n3cnnn3)c2)cc1OC`: 9.02%; for `COc1cc(/C=N/NC(=O)CNC(=O)c2cccs2)ccc1O`: 0.237%; for `O=C(Nc1ccc(F)cc1)C1COc2ccccc2O1` (centres undefined): -15.7%.
Take `CN(C(=O)c1ccc(C#N)cc1)c1nnc(-c2cnccn2)s1`: the “activation” value is -8.7%.
The same measure for `CC(C)CCn1c(=O)c2ccccc2n2c(CN3CCOCC3)nnc12`: 8.19%.
Take `COc1ccc(C(=O)/C=C2/c3ccccc3CC(C)(C)N2C)cc1OC`: the “activation” value is 16.4%.
Take `O=C(NC(=S)Nc1cccc2[nH]ncc12)c1ccccc1`: the “activation” value was -4.69%.
As for `Nc1[nH]c(C(=O)c2ccccc2)c(-c2ccncc2)c1C(=O)NCc1cccc2ccccc12`, the “activation” value was -26.7%.
As for `COc1cc(CN2CCC(n3nccc3NC(=O)C3CCOC3)CC2)ccc1F` (centres undefined), the “activation” value was -17.1%.
Turning to `COc1ccc(-c2nc(N)ncc2-c2ccc(OC)c(OC)c2)c(O)c1`, the “activation” value is 10.8%.
As for `COc1ccc(C(=O)c2ccc(OC)c(OC)c2)cc1`, the “activation” value is -2.11%.
On to `COc1ccc(C(=O)c2cnc[nH]2)cc1OC`, for which the “activation” value is -0.483%.
On to `COc1ccc(C(=O)O/N=C(\N)c2ccc(OC)c(OC)c2)cc1`, for which the “activation” value was -1.47%.
For `c1ccc(-c2nnc3n2-c2ccccc2SC3)cc1`, the “activation” value is 0.882%.
Consider `COCCOC(=O)C1=C(C)NC(=O)N(C(C)=O)C1c1ccc(Cl)cc1` (centres undefined), for which the “activation” value is -0.928%.
As to `Cc1cc2nc(-c3ccc(Cl)cc3)c(Cc3ccsc3)n2c(C)c1Br`, the “activation” value was -6.36%.
For `CCn1c(C)nc2cc(S(=O)(=O)C(F)(F)F)ccc21`, the “activation” value was -6.94%.
As for `COc1cc2[nH]c3c(Cl)ncnc3c2cc1OC`, the “activation” value was -0.758%.
Consider `COc1ccc(CC(=O)O/N=C(\N)c2ccccc2)cc1OC`, for which the “activation” value was -0.902%.
`COc1ccc(/C=N/NC(=O)CCOc2ccccc2C)cc1OC`: the “activation” value was 11.2%.
For `COc1ccc(/C=N/NC(=O)Cn2nnc3ccccc32)cc1OC`, the “activation” value was -12.4%.
On to `CNS(=O)(=O)c1ccc2c3c(cccc13)C(=O)N2`, for which the “activation” value was 3.01%.
For the compound `CCOC(=O)c1c(N)c(C#N)c2n1CCCC2`, the “activation” value was -4.2%.
With `O=S(=O)(c1ccc(Cl)nc1)N1CCc2ccccc21`, the “activation” value was -0.653%.
On to `COc1ccc(NC(=O)C2CCCN2S(=O)(=O)c2ccc3c(c2)CC(C)N3C(C)=O)cc1OC` (centres undefined), for which the “activation” value is -7.94%.
As to `COc1ccc(CC(=O)OCC(=O)N2CCCc3ccccc32)cc1OC`, the “activation” value was 0.376%.
As to `COc1ccc(C2=NOC(C(=O)Nc3cccnc3)C2)cc1OC` (centres undefined), the “activation” value is 9.59%.
The same measure for `CCOC(=O)c1sc2ncn(/N=C/c3cccnc3)c(=O)c2c1C`: -12.6%; for `COc1cc(C(=O)Nc2ccn(C)n2)ccc1OC(F)F`: 7.47%.
Take `O=c1c2ccccc2nc(-c2ccco2)n1/N=C/c1ccco1`: the “activation” value was -8.39%.
Turning to `O=c1c2ccccc2nc(-c2ccco2)n1Cc1ccccc1`, the “activation” value is -3.55%.
With `O=C([C@H]1O[C@@H](n2ccc(=O)[nH]c2=O)[C@H](O)[C@@H]1O)N1CCN(c2ccc(Cl)cn2)CC1` the figure was 68.2%; with `CCCn1nc(C(=O)NC2CC2)c2ccccc2c1=O`, -5.12%; with `Cc1nc2ccccc2c(=O)n1CCCN1CCOCC1`, -11.5%.
`CCOCCCn1c(SCc2ccccc2)nnc1-c1ccncc1`: the “activation” value is 6.18%.
